# Records with an inconclusive call do not appear. Calls of active or inactive are those of the source. Unless noted, calls follow the shape of the full dose curve.
# Target: Peroxisome proliferator-activated receptor gamma (Homo sapiens) (UniProt P37231)
# Experiment: qHTS assay to identify small molecule agonists of the peroxisome proliferator-activated receptor gamma (PPARg) signaling pathway (AID 743094; active = well fitted activation curve with a large enough effect in the signal ratio in the repeat runs, not every such curve was filed as active; the % refers to the signal ratio)
# Conditions: HEK293H PPARg-UAS-bla, beta-lactamase FRET ratio, 17 h; series mostly up to 57 µM; activation: at the top concentration
# Summary of the method: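 Compounds dissolved in DMSO were added to PPARg UAS-bla HEK293H cells for 17 h at 37C, and reporter expression was quantified by fluorescence intensity after 1 h with LiveBLAzer B/G FRET substrate.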
# % is scaled to controls: 0 for no effect and ±100 for the full control effect.
# Peroxisome proliferator-activated receptor gamma (Homo sapiens), sequence (P37231 whole entry, looked up): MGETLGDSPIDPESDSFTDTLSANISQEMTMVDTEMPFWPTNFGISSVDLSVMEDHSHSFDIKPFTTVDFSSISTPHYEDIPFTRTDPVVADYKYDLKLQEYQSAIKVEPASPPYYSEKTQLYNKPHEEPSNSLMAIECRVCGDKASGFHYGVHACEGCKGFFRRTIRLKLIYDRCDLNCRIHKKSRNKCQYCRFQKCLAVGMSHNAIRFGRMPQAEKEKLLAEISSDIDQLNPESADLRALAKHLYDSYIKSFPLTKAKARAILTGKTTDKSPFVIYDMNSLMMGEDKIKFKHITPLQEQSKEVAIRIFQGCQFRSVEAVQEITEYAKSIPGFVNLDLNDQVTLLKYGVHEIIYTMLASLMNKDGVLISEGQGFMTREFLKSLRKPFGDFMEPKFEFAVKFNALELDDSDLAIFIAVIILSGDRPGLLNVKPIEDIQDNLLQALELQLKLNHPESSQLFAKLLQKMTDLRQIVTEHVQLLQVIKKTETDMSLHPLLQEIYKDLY
SMILES,activation,outcome
Cn1c(N)c(N=O)c(=O)n(C)c1=O,-2.54% [at 78.9 µM] (inactive),
N[C@H](C(=O)O)c1ccc(O)cc1,-2.69% (inactive),
Nc1ccccc1S(=O)(=O)O,-1.07% (inactive),
COc1c(N2C[C@@H]3CCCN[C@@H]3C2)c(F)cc2c(=O)c(C(=O)O)cn(C3CC3)c12,,inactive
CC(=O)OCC(CCn1cnc2cnc(N)nc21)COC(C)=O,0.315% (inactive),
CCn1nc(C(=O)O)c(=O)c2cc3c(cc21)OCO3,0.847% [at 26.2 µM] (inactive),
CCC(C)S (stereo not drawn),4.65% [at 3.17 µM] (inactive),
CCCCCCOC(=O)CCCCC(=O)OCCCCCC,-5.79% (inactive),
CC/C=C\CCOC(C)=O,-3.7% (inactive),
C[C@H]1C[C@@H](O)CC(C)(C)C1,-0.517% (inactive),
O=C1OC(=O)C2CCCCC12 (stereo not drawn),-2.84% (inactive),
O=C1CC2CC1C1CCCC21 (stereo not drawn),-6.38% (inactive),
CCCN(CCC)CCc1cccc2c1CC(=O)N2,2.13% (inactive),
C=C(C)CS(=O)(=O)O,6.5% (inactive),
Nc1cc(=O)[nH]c(N)n1,5.41% (inactive),
NCCCNCCSP(=O)(O)O,1.55% (inactive),
CC(=O)OCC(=O)[C@@]1(O)CCC2C3CCC4=CC(=O)CC[C@]4(C)C3[C@@H](O)C[C@@]21C (stereo partly drawn),3.52% (inactive),

SMILES,activation,outcome
NS(=O)(=O)c1ccc(C(=O)O)cc1,1.71% (inactive),
CCOc1ccc(C(=O)OCCN(CC)CC)cc1,-0.729% (inactive),
O=c1cc(CO)occ1O,,inactive
O=c1[nH]c(=O)n([C@H]2C[C@H](O)[C@@H](CO)O2)cc1I,1.32% [at 26.2 µM] (inactive),
CC(C[N+](C)(C)C)OC(N)=O (stereo not drawn),0.24% (inactive),
CO[Si](CCCOCC1CO1)(OC)OC (stereo not drawn),0.328% (inactive),
CN1C(=O)N(C)C(O)C1O (stereo not drawn),-2.81% (inactive),
CC1=CC(C)C(C=O)CC1 (stereo not drawn),-1.56% (inactive),
OCCOc1ccc(OCCO)cc1,3.46% [at 78.9 µM] (inactive),
O=C(O)c1ccccc1OP(=O)(O)O,2.09% (inactive),
CC(C)NC(=O)NC(C)C,6.61% (inactive),
CCN(CC)CCNC(=O)c1cc(S(C)(=O)=O)ccc1OC,1.12% [at 26.2 µM] (inactive),
Cn1cc(S(C)=O)c(=O)c2ccc(F)cc21 (stereo not drawn),-1.7% (inactive),
CC(C)c1cc2c(cc1S(=O)(=O)O)[C@@]1(C)CCC[C@@](C)(C(=O)O)[C@@H]1CC2,2.59% (inactive),
O=c1n(CCO)c(=O)n(CCO)c(=O)n1CCO,,inactive
CCC(C)C1CCCCC1=O (stereo not drawn),-0.562% (inactive),
COC(C)(C)CCCC(C)CC=O (stereo not drawn),4.76% (inactive),

# Target: Peroxisome proliferator-activated receptor gamma (Homo sapiens) (UniProt P37231)
# Experiment: qHTS assay to identify small molecule antagonists of the peroxisome proliferator-activated receptor gamma (PPARg) signaling pathway (AID 743191); also: nearly all actives have a fitted effect of over 30% in size
# Conditions: HEK293H PPARg-UAS-bla, beta-lactamase ratio, antagonist, 17 h; series mostly up to 62.6 µM; ratio activity, negative = inhibition: at the top concentration
# Summary of the method: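 GeneBLAzer PPARg UAS-bla HEK293H cells carrying a UAS-driven beta-lactamase reporter were plated at 3000 cells/well, preincubated 5 h at 37C, then given compound for 17 h at 37C; LiveBLAzer B/G FRET substrate was read after 1 h at room temperature.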
row,SMILES,"ratio activity, negative = inhibition"
1,Cn1c(N)c(N=O)c(=O)n(C)c1=O,0.609% [at 81.1 µM] (inactive)
2,N[C@H](C(=O)O)c1ccc(O)cc1,-0.0543% [at 29.1 µM] (inactive)
3,Nc1ccccc1S(=O)(=O)O,8.25% (inactive)
4,COc1c(N2C[C@@H]3CCCN[C@@H]3C2)c(F)cc2c(=O)c(C(=O)O)cn(C3CC3)c12,1.41% (inactive)
5,CC(=O)OCC(CCn1cnc2cnc(N)nc21)COC(C)=O,-0.163% (inactive)
6,CCn1nc(C(=O)O)c(=O)c2cc3c(cc21)OCO3,0.108% (inactive)
7,CCC(C)S (stereo not drawn),25.6% [at 2.7 µM] (inactive)
8,CCCCCCOC(=O)CCCCC(=O)OCCCCCC,8.86% (inactive)
9,CC/C=C\CCOC(C)=O,-5.69% (inactive)
10,C[C@H]1C[C@@H](O)CC(C)(C)C1,4.39% (inactive)
11,O=C1OC(=O)C2CCCCC12 (stereo not drawn),1.04% (inactive)
12,O=C1CC2CC1C1CCCC21 (stereo not drawn),-0.968% (inactive)
13,CCCN(CCC)CCc1cccc2c1CC(=O)N2,-2.28% (inactive)
14,C=C(C)CS(=O)(=O)O,-6.23% (inactive)
15,Nc1cc(=O)[nH]c(N)n1,7.19% (inactive)
16,NCCCNCCSP(=O)(O)O,-8.68% [at 13.2 µM] (inactive)
17,CC(=O)OCC(=O)[C@@]1(O)CCC2C3CCC4=CC(=O)CC[C@]4(C)C3[C@@H](O)C[C@@]21C (stereo partly drawn),-0.19% (inactive)

row,SMILES,"ratio activity, negative = inhibition"
1,NS(=O)(=O)c1ccc(C(=O)O)cc1,-2.35% (inactive)
2,CCOc1ccc(C(=O)OCCN(CC)CC)cc1,-0.765% (inactive)
3,O=c1cc(CO)occ1O,11.4% (inactive)
4,O=c1[nH]c(=O)n([C@H]2C[C@H](O)[C@@H](CO)O2)cc1I,-1.72% (inactive)
5,CC(C[N+](C)(C)C)OC(N)=O (stereo not drawn),-2.98% (inactive)
6,CO[Si](CCCOCC1CO1)(OC)OC (stereo not drawn),0.073% (inactive)
7,CN1C(=O)N(C)C(O)C1O (stereo not drawn),3.21% (inactive)
8,CC1=CC(C)C(C=O)CC1 (stereo not drawn),2.66% (inactive)
9,OCCOc1ccc(OCCO)cc1,3.63% [at 81.1 µM] (inactive)
10,O=C(O)c1ccccc1OP(=O)(O)O,-9.29% (inactive)
11,CC(C)NC(=O)NC(C)C,5.38% (inactive)
12,CCN(CC)CCNC(=O)c1cc(S(C)(=O)=O)ccc1OC,-1.96% (inactive)
13,Cn1cc(S(C)=O)c(=O)c2ccc(F)cc21 (stereo not drawn),0.226% (inactive)
14,CC(C)c1cc2c(cc1S(=O)(=O)O)[C@@]1(C)CCC[C@@](C)(C(=O)O)[C@@H]1CC2,2.46% (inactive)
15,O=c1n(CCO)c(=O)n(CCO)c(=O)n1CCO,18.1% (inactive)
16,CCC(C)C1CCCCC1=O (stereo not drawn),-0.413% (inactive)
17,COC(C)(C)CCCC(C)CC=O (stereo not drawn),7.73% (inactive)
